In the library only some 8.9% were active in any assay of this set; here they are far more common.
KB-3-1 tox = KB-3-1 parental cell cytotoxicity | 400,000 tested, 1.4% active | AID 1347075 | Potency, µM (doses to about 46.1 µM), hits mostly cytotoxic | KB-3-1 viability, CellTiter-Glo ATP luminescence, 72 h; further: potency means the concentration at half of the fitted maximal effect; on the % scale 0 is the no-effect control and ±100 the full control effect; nearly all actives have a fitted effect of over 60% in size
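Cells are dispensed, compounds pinned in, plates held at 37 °C for 72 h, then CellTiter-Glo is added and luminescence read after 10 minutes. Cell line: parental KB-3-1 in phenol-red-free DMEM, 10% FBS.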
DRD3 agonist = activates the human D3 dopamine receptor. P35462. D3R DiscoveRx beta-arrestin cells, luminescence, 90 min. max activation, %. 410,000 tested, 0.58% active. AID 652048; in the data active means max activation above about 30%; further: 0% is about no effect
Target sequence (P35462 whole entry, looked up): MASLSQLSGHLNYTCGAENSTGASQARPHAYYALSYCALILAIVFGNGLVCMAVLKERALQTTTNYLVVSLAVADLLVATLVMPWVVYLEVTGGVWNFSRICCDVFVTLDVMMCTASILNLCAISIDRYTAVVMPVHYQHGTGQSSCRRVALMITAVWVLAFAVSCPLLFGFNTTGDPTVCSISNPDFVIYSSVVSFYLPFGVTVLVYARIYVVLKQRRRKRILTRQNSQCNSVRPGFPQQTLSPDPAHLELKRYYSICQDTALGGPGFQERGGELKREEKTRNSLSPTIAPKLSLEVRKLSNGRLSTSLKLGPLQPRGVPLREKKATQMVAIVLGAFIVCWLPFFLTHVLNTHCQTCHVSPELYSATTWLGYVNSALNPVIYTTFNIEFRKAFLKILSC
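Agonist-mode cell screen: cells plated at 1500/well and incubated overnight at 37 °C, then exposed to library compounds for 90 min at 37 °C. Detection reagent was added for 30–60 min at room temperature, and luminescence was read.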
MCF10A rerep = DNA re-replication induction in MCF 10a cells. MCF 10A DNA re-replication, Hoechst nuclear intensity, 48 h. Potency, µM (top dose mostly 46.1 µM), for inactives: top-dose activity, positive = re-replication, hits mostly activators. 350,000 tested, 2.9% active; further: potency means the concentration at half of the fitted maximal effect; % of control where 0% means no effect; nearly all actives have a fitted effect of over 50% in size
SW480 rerep = induces DNA re-replication in SW480 colon adenocarcinoma cells. SW480 DNA re-replication, Hoechst DNA content imaging, 48 h. Potency, µM (titrated, usually from 46.1 µM), inactives show at the highest dose re-replication activation, hits mostly activators. 340,000 tested, 1.8% active; further: potency means the concentration at half of the fitted maximal effect; % of control where 0% means no effect; nearly all actives have a fitted effect of over 55% in size
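Hoechst fluorescence of nuclei (405 nm excitation, 500-530 nm emission) measured by plate-scanning imager after 48 hr compound exposure at 37 C; re-replication scored as increased number of nuclei with elevated intensity.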
D3 antag = blocks the human D3 dopamine receptor. AID 652054. D3R cells, DiscoveRx beta-arrestin luminescence, antagonist mode; hits give low values. 360,000 tested, 2.5% active. max response, negative = inhibition, %. P35462; in the data active means max response below about -50%; inconclusive means no clear call, values can overlap the other calls; further: on the % scale 0 is the no-effect control and ±100 the full control effect
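Cells plated overnight at 1500 cells/well, then exposed to library compounds with dopamine controls for 90 minutes at 37 degrees C. DiscoveRx reagent added for 30–60 minutes at room temperature; luminescence read, quantitative HTS format.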
KB-V1 cytotox = kills drug-selected multidrug resistant KB-V1 cells | KB-V1 MDR cells viability, CellTiter-Glo, 72 h | Potency, µM (doses to about 46.1 µM), most hits filed as cytotoxic | 400,000 tested, 3.4% active | AID 1347076; further: potency means the concentration at half of the fitted maximal effect; on the % scale 0 is the no-effect control and ±100 the full control effect; nearly all actives have a fitted effect of over 60% in size
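Compound-treated KB-V1 multidrug-resistant cells, 72 h, 37 degrees C; viability by CellTiter-Glo. Fitted qHTS curves give the values.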
* hit, by the source's call; i = inactive; ? = inconclusive; . = not tested or not shown; [ ] = another dose, or the depositor's remark. Unless noted, the call rests on the fitted dose curve; in most records, active means well fitted curve in the direction sought with a large enough effect; inconclusive means small, poorly fitted or top-dose-only effect, or another doubt; inactive means no such curve, though single readings can be large; an effect the other way counts as inactive or inconclusive.

SMILES	KB-3-1 tox	DRD3 agonist	MCF10A rerep	SW480 rerep	D3 antag	KB-V1 cytotox
CC(C)(C)C(=O)Nc1cccc(-c2nc3ccccc3[nH]2)c1	i	0.7	-8.3%	-4.0%[9.22 µM]	21.2	i
COc1ccc(-c2cc(C(=O)NCCc3ccccc3)c3c(-c4ccccc4)[nH]nc3n2)cc1OC	i	4.0	.	.	.	i
Cc1cccc(NC(=O)/C(C#N)=C/c2cn(CC(=O)NCc3ccco3)c3ccccc23)c1	i	-2.6	8.2µM*	?	1.2	i
COC(=O)C(CCSC)NC(=O)c1cc2c(n(-c3ccc(C)cc3)c1=O)CC(C)(C)CC2=O (stereo not drawn)	i	6.7	.	.	.	i
CCn1c(SCC(=O)Nc2cccc(OC)c2)nnc1-c1ccc(Cl)cc1	?	-1.0	8.7%	-2.7%	1.7	11.6µM*
CC1CCN(CCCOc2ccc(Br)cc2Cl)CC1	i	-14.7	14.9%	-0.4%	-62.1*	?
O=C(NC(Nc1nc2ccc([N+](=O)[O-])cc2s1)(C(F)(F)F)C(F)(F)F)c1cccnc1	11.6µM*	-2.8	27.6%	12.0%	-20.2	?
Cc1cccc(-c2nc(CSCC(=O)NCCCN3CCOCC3)c(C)o2)c1	i	-9.8	17.1%	4.6%	-1.5	?
CCOCCCn1c(=N)c(C(=O)NCC2CCCO2)cc2c(=O)n3cccc(C)c3nc21 (stereo not drawn)	i	1.4	.	.	.	i
COc1ccc(N2CCN(CCNC(=O)Nc3cccc(C)c3C)CC2)cc1	i	-2.3	-5.7%	-9.0%	-27.9	i
CCOC(=O)C(C)N1C(=O)S/C(=C\c2ccc(-c3ccccc3C(=O)O)o2)C1=O (stereo not drawn)	i	1.4	-7.7%	?	0.1	i
C/C(=N\O)c1cc(Cl)cc(Cl)c1O	i	-3.0	0.2%	6.5%	-14.4	i
O=C(Nc1ccccc1C(=O)NC(Cc1c[nH]c2ccccc12)C(=O)O)c1ccco1 (stereo not drawn)	i	4.3	12.0%	20.8%	-54.5*	?
Cc1ccc(SCc2ccc(C(=O)Nc3cccc([N+](=O)[O-])c3)cc2)cc1	i	2.1	4.11µM*	8.2µM*	12.8	i
O=C(NC(Nc1nc2ccc([N+](=O)[O-])cc2s1)(C(F)(F)F)C(F)(F)F)c1ccccc1Cl	?	-7.0	20.6µM*	?	-10.5	i
CCOc1ccc(-n2c(SCC(=O)N3CCCC3)nc3c([nH]c4ccccc43)c2=O)cc1	i	-7.2	.	.	.	?
COc1ccc(C(=O)N(C)C2CCCN(Cc3ccccc3F)C2)cc1C (stereo not drawn)	i	1.1	11.5%	-3.0%	-1.9	i
COc1ccc(N2CC(NC(=O)c3ccc(S(=O)(=O)N4CCOCC4)cc3)CC2=O)cc1OC (stereo not drawn)	i	1.0	.	.	.	i
O=C(NC1CC2CCCC(C1)N2Cc1ccc(F)cc1)c1ccc(F)cc1 (stereo not drawn)	i	-22.0	-1.9%	6.4%	-108.1*	i
CC(CCNC(=O)c1ccccc1)(CCNC(=O)c1ccccc1)[N+](=O)[O-]	i	2.5	1.6%	0.9%	6.2	14.6µM*
CCOC(=O)c1cnc(SCc2ccc(C(C)(C)C)cc2)nc1N	23.1µM*	-3.0	14.7%	12.6%	14.6	?
COc1ccc(CNC(=O)c2cc(S(=O)(=O)N3CCCCC3)ccc2N2CCOCC2)cc1OC	i	-3.9	10.8%	10.8%	-3.6	23.1µM*
COc1ccc(CNC(=O)c2cc(=O)[nH]c3ccc(S(=O)(=O)N4CCCC4)cc23)c(OC)c1	.	11.4	.	.	.	.
CSc1nc(N2CCOCC2)c2c(c1C#N)CC(C)(C)OC2	?	1.0	3.9%	-7.7%	14.9	9.2µM*
COc1ccc(C(C)=O)cc1CC(=O)NC1CCCCCC1	i	-2.4	-7.8%	-8.0%	-4.5	i
SMILES	KB-3-1 tox	DRD3 agonist	MCF10A rerep	SW480 rerep	D3 antag	KB-V1 cytotox
CC(C)(CNCc1ccccc1)NS(=O)(=O)c1ccccc1	.	-22.6	?	-4.6%	-2.0	.
N=c1c(C(=O)NCC2CCCO2)cc2c(=O)n3ccccc3nc2n1CCCO (stereo not drawn)	i	7.1	.	.	.	i
C=CCn1c(N)cc(=O)nc1SCC(=O)N1CCN(c2ccc(F)cc2)CC1	i	-8.1	1.4%	-0.2%	-153.0*	i
O=C(COc1ccc2c(c1)CCC2)N1CCN(c2ccccc2F)CC1	i	-1.0	-2.5%	-5.2%	36.1	0.0037µM*
Cc1nn2c(C)c(C(=O)NCc3ccc(OC(C)C)cc3)cnc2c1-c1ccc(F)cc1	i	9.0	.	.	.	i
CC(=O)Nc1cc(C(C)C)c(O)c(C(C)C)c1	i	7.2	-3.5%	3.0%	10.7	i
COc1cccc(N2CCN(c3nc(C)cc(C)c3C#N)CC2)c1	i	5.1	?	14.2%	23.9	i
CCN1CCN(CCCNC(=O)c2cc3c(s2)-c2c(C)cccc2OC3)CC1	i	-25.8	.	.	.	i
O=C(c1cc2ccccc2oc1=O)N1CCN(Cc2ccc3c(c2)OCO3)CC1	i	11.0	-0.7%	-9.4%	-20.7	i
Fc1ccc2c(c1)Sc1ccc(Cl)cc1CC2N1CCN(CCC2OCCO2)CC1 (stereo not drawn)	?	-11.0	?	?	-93.3*	i
Cc1cc(C)c(S(=O)(=O)c2ccc(Cl)cc2)c(Cl)n1	i	-3.6	-1.3%	-2.3%	2.3	i
Cc1ccc(-c2ccnc(N3CCC(C(N)=O)CC3)n2)cc1	i	.	.	.	.	i
Cc1ccc(CN2C(=O)N/C(=C\c3ccc(-c4ccc(C(=O)O)cc4C)o3)C2=O)cc1	i	-0.2	?	7.31µM*	-17.1	i
COc1ccc(N2Cc3cccc(C(=O)Nc4ccc(F)cc4)c3C2=O)cc1	.	5.1	.	.	.	.
CCC1CCCCN1CCN1C(=O)C2C(C(=O)Nc3cccc(OC)c3)C3C=CC2(O3)C1C(=O)NC1CCCCC1 (stereo not drawn)	i	-3.0	?	-16.1%	-7.1	i
COc1cc(C(CCN2CCCC(C)C2)c2c(OC)cc(OC)c3c2OC(=O)CC3c2ccc(N(C)C)cc2)cc(OC)c1OC (stereo not drawn)	i	-22.3	5.4%	22.8%	-59.5*	?
CC(C)CN(C(=O)COC(=O)c1ccc([N+](=O)[O-])s1)c1c(N)n(Cc2ccccc2)c(=O)[nH]c1=O	20.6µM*	2.0	1.0%	?	20.5	i
O=C(COC(=O)c1ccccc1NCCO)NCCC1=CCCCC1	i	-14.7	2.0%	0.8%	-63.7*	i
CCCCn1nnnc1C(CC)N1CCN(C/C=C/c2ccccc2)CC1 (stereo not drawn)	i	-15.7	.	.	-68.1*	?
